Holding throughout (experiment): PBM; 200 nM protein, PBS
Holding throughout (details): dsDNA, one strand shown

For test [1], the target named is HESX1 (Homo sapiens, UniProt Q9UBX0 95-180, R165K).
For test [2], the target named is HOXB4 (Homo sapiens, UniProt P17483 148-234).
In test [3] the target is SHOX (Homo sapiens, UniProt O15266 103-189).
Test [4] has as its target HESX1 (Homo sapiens, UniProt Q9UBX0 95-180).
The target in a further test is HOXA4 (Homo sapiens, UniProt Q00056 201-287, R217L).
HOXA4, sequence (Q00056 201-287 R217L): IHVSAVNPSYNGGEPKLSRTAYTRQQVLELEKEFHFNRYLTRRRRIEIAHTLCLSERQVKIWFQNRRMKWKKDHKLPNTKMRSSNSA
The target of test [5] is HOXB4 (Homo sapiens, UniProt P17483 148-234, V174I).
HOXB4 (Homo sapiens, UniProt P17483 148-234, V174I), sequence (P17483 148-234 V174I): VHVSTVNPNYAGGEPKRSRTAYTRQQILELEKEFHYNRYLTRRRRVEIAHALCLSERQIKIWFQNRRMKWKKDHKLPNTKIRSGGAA
Test [6] deals with ALX1 (Homo sapiens, UniProt Q15699 118-204, L144V).
ALX1 (Homo sapiens, UniProt Q15699 118-204, L144V), sequence (Q15699 118-204 L144V): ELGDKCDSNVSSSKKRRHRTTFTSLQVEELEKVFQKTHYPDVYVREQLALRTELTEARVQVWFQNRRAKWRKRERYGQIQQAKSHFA
The target of test [7] is ALX3 (Homo sapiens, UniProt O95076 139-225, N203Q).
ALX3 (Homo sapiens, UniProt O95076 139-225, N203Q), sequence (O95076 139-225 N203Q): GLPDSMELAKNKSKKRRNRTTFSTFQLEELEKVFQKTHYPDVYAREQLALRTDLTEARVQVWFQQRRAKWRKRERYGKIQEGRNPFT
For test [8], the target named is SHOX (Homo sapiens, UniProt O15266 103-189, R173C).
SHOX (Homo sapiens, UniProt O15266 103-189, R173C), sequence (O15266 103-189 R173C): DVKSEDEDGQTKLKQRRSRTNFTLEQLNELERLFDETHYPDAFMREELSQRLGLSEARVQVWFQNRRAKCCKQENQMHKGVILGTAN
The target of test [9] is ALX1 (Homo sapiens, UniProt Q15699 118-204, L144R).
ALX1 (Homo sapiens, UniProt Q15699 118-204, L144R), sequence (Q15699 118-204 L144R): as the sequence (Q15699 118-204 L144V) above, with V27R counted along it
Test [10] addresses ALX3 (Homo sapiens, UniProt O95076 139-225).
In test [11] the target is PROP1 (Homo sapiens, UniProt O75360 56-141).
PROP1 (Homo sapiens, UniProt O75360 56-141), sequence (O75360 56-141): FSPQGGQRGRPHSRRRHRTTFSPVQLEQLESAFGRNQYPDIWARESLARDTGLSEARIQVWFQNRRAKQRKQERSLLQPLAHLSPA
Test [12] addresses HESX1 (Homo sapiens, UniProt Q9UBX0 95-180, R109Q).
In test [13] the target is PROP1 (Homo sapiens, UniProt O75360 56-141, R99H).
PROP1 (Homo sapiens, UniProt O75360 56-141, R99H), sequence (O75360 56-141 R99H): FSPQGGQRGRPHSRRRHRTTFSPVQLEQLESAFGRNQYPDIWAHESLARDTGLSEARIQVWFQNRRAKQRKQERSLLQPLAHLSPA
The target in test [14] is ALX3 (Homo sapiens, UniProt O95076 139-225, L168Q).
ALX3 (Homo sapiens, UniProt O95076 139-225, L168Q), sequence (O95076 139-225 L168Q): as the sequence (O95076 139-225 N203Q) above, with L30Q, Q65N counted along it
The target of test [15] is HESX1 (Homo sapiens, UniProt Q9UBX0 95-180, P111T).
HESX1 (Homo sapiens, UniProt Q9UBX0 95-180, P111T), sequence (Q9UBX0 95-180 P111T): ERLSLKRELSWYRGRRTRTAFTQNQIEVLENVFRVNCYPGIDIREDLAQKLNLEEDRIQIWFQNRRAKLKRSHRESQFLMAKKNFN
For test [16], the target named is ALX3 (Homo sapiens, UniProt O95076 139-225, L168V).
ALX3 (Homo sapiens, UniProt O95076 139-225, L168V), sequence (O95076 139-225 L168V): as the sequence (O95076 139-225 N203Q) above, with L30V, Q65N counted along it
Test [17] deals with PROP1 (Homo sapiens, UniProt O75360 56-141, F88S).
PROP1 (Homo sapiens, UniProt O75360 56-141, F88S), sequence (O75360 56-141 F88S): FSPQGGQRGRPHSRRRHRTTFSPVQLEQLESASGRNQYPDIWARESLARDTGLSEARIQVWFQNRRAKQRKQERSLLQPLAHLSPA
For test [18], the target named is HESX1 (Homo sapiens, UniProt Q9UBX0 95-180, F115L).
HESX1 (Homo sapiens, UniProt Q9UBX0 95-180, F115L), sequence (Q9UBX0 95-180 F115L): as the sequence (Q9UBX0 95-180 P111T) above, with T17P, F21L counted along it
For test [19], the target named is ALX3 (Homo sapiens, UniProt O95076 139-225, N203S).
ALX3 (Homo sapiens, UniProt O95076 139-225, N203S), sequence (O95076 139-225 N203S): as the sequence (O95076 139-225 N203Q) above, with Q65S counted along it

HESX1 (Homo sapiens, UniProt Q9UBX0 95-180, R109Q), sequence (Q9UBX0 95-180 R109Q): as the sequence (Q9UBX0 95-180 P111T) above, with R15Q, T17P counted along it
HOXB4 (Homo sapiens, UniProt P17483 148-234), sequence (P17483 148-234): as the sequence (P17483 148-234 V174I) above, with I27V counted along it
ALX3 (Homo sapiens, UniProt O95076 139-225), sequence (O95076 139-225): as the sequence (O95076 139-225 N203Q) above, with Q65N counted along it
SHOX (Homo sapiens, UniProt O15266 103-189), sequence (O15266 103-189): as the sequence (O15266 103-189 R173C) above, with C71R counted along it
HESX1 (Homo sapiens, UniProt Q9UBX0 95-180, R165K), sequence (Q9UBX0 95-180 R165K): as the sequence (Q9UBX0 95-180 P111T) above, with T17P, R71K counted along it
HESX1 (Homo sapiens, UniProt Q9UBX0 95-180), sequence (Q9UBX0 95-180): as the sequence (Q9UBX0 95-180 P111T) above, with T17P counted along it

Consider CGTAATTA, for which the binding signal was 12.6 upbm affinity estimate (log intensity, higher = more binding, comparable within an allelic series) with HESX1 [1]; 13.5 upbm affinity estimate (log intensity, higher = more binding, comparable within an allelic series) in the test with HOXB4 [2]; 12.4 upbm affinity estimate (log intensity, higher = more binding, comparable within an allelic series) with SHOX [3]; 12.6 upbm affinity estimate (log intensity, higher = more binding, comparable within an allelic series) with HESX1 [4]; 12.7 upbm affinity estimate (log intensity, higher = more binding, comparable within an allelic series) with HOXA4; 14.3 upbm affinity estimate (log intensity, higher = more binding, comparable within an allelic series) with HOXB4 [5]. The binding signal with ALX1 [6] was 12 upbm affinity estimate (log intensity, higher = more binding, comparable within an allelic series); in the test with ALX3 [7] it was 8.47 upbm affinity estimate (log intensity, higher = more binding, comparable within an allelic series); in the test with SHOX [8], 9.89 upbm affinity estimate (log intensity, higher = more binding, comparable within an allelic series); with ALX1 [9] it was 11.7 upbm affinity estimate (log intensity, higher = more binding, comparable within an allelic series); with ALX3 [10] it was 12.7 upbm affinity estimate (log intensity, higher = more binding, comparable within an allelic series); in the test with PROP1 [11], 11.6 upbm affinity estimate (log intensity, higher = more binding, comparable within an allelic series). Besides, the binding signal with HESX1 [12] is 9.06 upbm affinity estimate (log intensity, higher = more binding, comparable within an allelic series); with PROP1 [13], 11.5 upbm affinity estimate (log intensity, higher = more binding, comparable within an allelic series); with ALX3 [14], 10.7 upbm affinity estimate (log intensity, higher = more binding, comparable within an allelic series); with HESX1 [15], 11.1 upbm affinity estimate (log intensity, higher = more binding, comparable within an allelic series); with ALX3 [16], 10.2 upbm affinity estimate (log intensity, higher = more binding, comparable within an allelic series); with PROP1 [17] it was 7.88 upbm affinity estimate (log intensity, higher = more binding, comparable within an allelic series). Further, the binding signal in the test with HESX1 [18] was 7.77 upbm affinity estimate (log intensity, higher = more binding, comparable within an allelic series); in the test with ALX3 [19], 8.56 upbm affinity estimate (log intensity, higher = more binding, comparable within an allelic series).

For GCTAATTA, the binding signal in the test with HESX1 [1] was 13.8 upbm affinity estimate (log intensity, higher = more binding, comparable within an allelic series); with HOXB4 [2] it was 13.6 upbm affinity estimate (log intensity, higher = more binding, comparable within an allelic series); in the test with SHOX [3], 13.5 upbm affinity estimate (log intensity, higher = more binding, comparable within an allelic series); with HESX1 [4], 13.6 upbm affinity estimate (log intensity, higher = more binding, comparable within an allelic series); with HOXA4, 13 upbm affinity estimate (log intensity, higher = more binding, comparable within an allelic series); with HOXB4 [5], 14.3 upbm affinity estimate (log intensity, higher = more binding, comparable within an allelic series). Also, the binding signal is 12.4 upbm affinity estimate (log intensity, higher = more binding, comparable within an allelic series) with ALX1 [6]; 8.53 upbm affinity estimate (log intensity, higher = more binding, comparable within an allelic series) in the test with ALX3 [7]; 10.9 upbm affinity estimate (log intensity, higher = more binding, comparable within an allelic series) with SHOX [8]; 12 upbm affinity estimate (log intensity, higher = more binding, comparable within an allelic series) with ALX1 [9]; 13 upbm affinity estimate (log intensity, higher = more binding, comparable within an allelic series) with ALX3 [10]; 12.1 upbm affinity estimate (log intensity, higher = more binding, comparable within an allelic series) with PROP1 [11]. Moreover, the binding signal with HESX1 [12] is 10.5 upbm affinity estimate (log intensity, higher = more binding, comparable within an allelic series); with PROP1 [13] it was 12.3 upbm affinity estimate (log intensity, higher = more binding, comparable within an allelic series); with ALX3 [14], 11.4 upbm affinity estimate (log intensity, higher = more binding, comparable within an allelic series); with HESX1 [15], 12.4 upbm affinity estimate (log intensity, higher = more binding, comparable within an allelic series); with ALX3 [16], 11.2 upbm affinity estimate (log intensity, higher = more binding, comparable within an allelic series); in the test with PROP1 [17], 8.03 upbm affinity estimate (log intensity, higher = more binding, comparable within an allelic series). For the same sequence, the binding signal in the test with HESX1 [18] is 8.29 upbm affinity estimate (log intensity, higher = more binding, comparable within an allelic series); with ALX3 [19], 8.71 upbm affinity estimate (log intensity, higher = more binding, comparable within an allelic series).

Consider CTAATTAA, for which the binding signal with HESX1 [1] is 13.8 upbm affinity estimate (log intensity, higher = more binding, comparable within an allelic series); with HOXB4 [2], 13.3 upbm affinity estimate (log intensity, higher = more binding, comparable within an allelic series); in the test with SHOX [3], 13.4 upbm affinity estimate (log intensity, higher = more binding, comparable within an allelic series); in the test with HESX1 [4], 13.6 upbm affinity estimate (log intensity, higher = more binding, comparable within an allelic series); with HOXA4 it was 12.9 upbm affinity estimate (log intensity, higher = more binding, comparable within an allelic series); with HOXB4 [5], 13.9 upbm affinity estimate (log intensity, higher = more binding, comparable within an allelic series). The binding signal in the test with ALX1 [6] was 12.3 upbm affinity estimate (log intensity, higher = more binding, comparable within an allelic series); in the test with ALX3 [7], 8.64 upbm affinity estimate (log intensity, higher = more binding, comparable within an allelic series); with SHOX [8], 11.1 upbm affinity estimate (log intensity, higher = more binding, comparable within an allelic series); with ALX1 [9], 11.9 upbm affinity estimate (log intensity, higher = more binding, comparable within an allelic series); with ALX3 [10], 12.9 upbm affinity estimate (log intensity, higher = more binding, comparable within an allelic series); with PROP1 [11] it was 12.2 upbm affinity estimate (log intensity, higher = more binding, comparable within an allelic series). In addition, the binding signal is 11.2 upbm affinity estimate (log intensity, higher = more binding, comparable within an allelic series) with HESX1 [12]; 12.4 upbm affinity estimate (log intensity, higher = more binding, comparable within an allelic series) in the test with PROP1 [13]; 11.6 upbm affinity estimate (log intensity, higher = more binding, comparable within an allelic series) in the test with ALX3 [14]; 12.6 upbm affinity estimate (log intensity, higher = more binding, comparable within an allelic series) with HESX1 [15]; 11.4 upbm affinity estimate (log intensity, higher = more binding, comparable within an allelic series) in the test with ALX3 [16]; 8.3 upbm affinity estimate (log intensity, higher = more binding, comparable within an allelic series) with PROP1 [17]. In addition, the binding signal with HESX1 [18] was 8.61 upbm affinity estimate (log intensity, higher = more binding, comparable within an allelic series); with ALX3 [19], 8.84 upbm affinity estimate (log intensity, higher = more binding, comparable within an allelic series).

On to GCAATTAA, for which the binding signal is 12.6 upbm affinity estimate (log intensity, higher = more binding, comparable within an allelic series) with HESX1 [1]; 13.2 upbm affinity estimate (log intensity, higher = more binding, comparable within an allelic series) in the test with HOXB4 [2]; 12.1 upbm affinity estimate (log intensity, higher = more binding, comparable within an allelic series) with SHOX [3]; 12.7 upbm affinity estimate (log intensity, higher = more binding, comparable within an allelic series) with HESX1 [4]; 12.4 upbm affinity estimate (log intensity, higher = more binding, comparable within an allelic series) in the test with HOXA4; 13.9 upbm affinity estimate (log intensity, higher = more binding, comparable within an allelic series) with HOXB4 [5]. Moreover, the binding signal was 11.6 upbm affinity estimate (log intensity, higher = more binding, comparable within an allelic series) with ALX1 [6]; 8.37 upbm affinity estimate (log intensity, higher = more binding, comparable within an allelic series) in the test with ALX3 [7]; 9.65 upbm affinity estimate (log intensity, higher = more binding, comparable within an allelic series) with SHOX [8]; 11.3 upbm affinity estimate (log intensity, higher = more binding, comparable within an allelic series) in the test with ALX1 [9]; 12.4 upbm affinity estimate (log intensity, higher = more binding, comparable within an allelic series) in the test with ALX3 [10]; 11.5 upbm affinity estimate (log intensity, higher = more binding, comparable within an allelic series) with PROP1 [11]. Moreover, the binding signal in the test with HESX1 [12] was 9.34 upbm affinity estimate (log intensity, higher = more binding, comparable within an allelic series); with PROP1 [13] it was 11.6 upbm affinity estimate (log intensity, higher = more binding, comparable within an allelic series); in the test with ALX3 [14] it was 10.7 upbm affinity estimate (log intensity, higher = more binding, comparable within an allelic series); in the test with HESX1 [15] it was 11.2 upbm affinity estimate (log intensity, higher = more binding, comparable within an allelic series); in the test with ALX3 [16], 10.2 upbm affinity estimate (log intensity, higher = more binding, comparable within an allelic series); in the test with PROP1 [17], 7.72 upbm affinity estimate (log intensity, higher = more binding, comparable within an allelic series). For the same sequence, the binding signal with HESX1 [18] is 7.72 upbm affinity estimate (log intensity, higher = more binding, comparable within an allelic series); with ALX3 [19], 8.51 upbm affinity estimate (log intensity, higher = more binding, comparable within an allelic series).

(Values after PMC11006913.)
